Source: ChEMBL document CHEMBL1157539, “Thousands of chemical starting points for antimalarial lead identification” (Nature, 2010)

Test system: Plasmodium falciparum
Assay: GSK_TCMDC: Inhibition of Plasmodium falciparum 3D7 in whole red blood cells, using parasite LDH activity as an index of growth. Test compounds present at 2uM
Format: functional

SMILES	Inhibition [%]
O=C(Nc1ccc(S(=O)(=O)N2CCCCC2)cc1)c1cc(-c2ccccc2O)n[nH]1	94
COc1ccc(CNCc2ccsc2)cc1-c1ccc(OC)c(S(=O)(=O)NCCN2CCCC2)c1.O=C(O)C(F)(F)F	97
Cn1nc(C(F)(F)F)c(-c2ccc(Br)cc2)c1NC(=O)Cc1ccccc1F	100
NC1CCCN(Cc2ccc(-c3ccc(-c4nc5cc(F)ccc5[nH]4)s3)cc2)C1.O=C(O)C(F)(F)F (stereo not given)	100
C=CC[C@H](NC(=O)c1ccc(NS(=O)(=O)c2ccc3nc(N)[nH]c(=O)c3c2)cc1)C(=O)OCCCC	97
NC1CCN(Cc2cccc(-c3ccc(-c4nc5ccccc5[nH]4)cc3)c2)C1.O=C(O)C(F)(F)F (stereo not given)	100
COc1ccc(C2CC(c3cccs3)=NN2C(=O)c2ccccc2)cc1OC (stereo not given)	99
CN1CCC(NCc2ccc(-c3cccc(S(=O)(=O)NCc4ccccc4)c3)cc2)CC1.O=C(O)C(F)(F)F	100
Cc1nnsc1C(=O)Nc1cccc(-c2ccc(-c3nc4ccccc4[nH]3)cc2)c1	100
CN(C)C(=O)CC(=O)NCc1cccc(Cl)c1	99
COc1cc(-c2nc(-c3ccccc3)c(-c3ccccc3)[nH]2)cc(OC)c1O	100
CCc1cc2c(Sc3nc4ccccc4[nH]3)ncnc2s1	97
CCN(CC)CCCN(Cc1ccc(-c2ccc(C(F)(F)F)cc2)cc1)C(=O)Cn1c(SCc2cccc(F)c2F)cc(=O)c2ccccc21.O=C(O)C(O)C(O)C(=O)O	87
CCC(CC)n1cc2c(ccc3nc(N)nc(N)c32)n1	91
CCOc1cc(C(=O)NCc2cccc(C(F)(F)F)c2)ccc1-c1nc2cc(Cl)ccc2[nH]1	88
COc1ccc(CC(=O)Nc2ccc(-c3cccc(-c4nc5cccc(C)c5[nH]4)c3)cc2)cc1O	96
Cc1ccc(Oc2cnn(C)c(=O)c2Nc2cccc(C(=O)NCCc3ccccn3)c2)c(C)c1	94
COc1ccc2nccc([C@@H](O)CN3CCC(NCCOc4ccccc4[N+](=O)[O-])CC3)c2c1.O=C(O)C(=O)O	100
CS(=O)(=O)CCNCc1ccc(-c2ccc3ncnc(Nc4ccc(OCc5ccccc5)c(Cl)c4)c3c2)o1.Cl [GW574783B]	100
O=C(O)C(F)(F)F.O=C1CCCN1CCCNCc1ccc(-c2ccc(-c3nc4cc(C(F)(F)F)ccc4[nH]3)s2)cc1	100

SMILES	Inhibition [%]
COc1ccc(NC(=O)c2cccc(Br)c2)cc1N1CCN(CCCCCCCN2CCN(c3cc(NC(=O)c4cccc(Br)c4)ccc3OC)CC2)CC1.Cl	99
CNc1c2c(nc3ccc(NC(=O)CCCCCCc4ccccc4)cc13)CCCC2.Cl	100
COc1ccc2ccccc2c1CCCCN1CCN(CC(c2ccc(F)cc2)N2CCN(C(C)C)CC2)CC1.Cl (stereo not given)	100
Cn1cnc2c(Nc3ccncc3)nc(-c3ccc4ccccc4c3)nc21	96
CC(C)NCc1cccc(-c2ccc(-c3nc4ccccc4[nH]3)cc2)c1.O=C(O)C(F)(F)F	100
O=C(N[C@@H](Cc1ccccc1)C(=O)NCc1cccc2ccccc12)c1ccc(O)c(-c2ccc(Cl)c(Cl)c2)c1	100
O=C(Nc1ccc2c(c1)CCNCC2)Nc1ccc2ccccc2c1.O=C(O)C(F)(F)F	84
COc1ccccc1C1CCN(CCCCNC(=O)c2ccc(/C=C/c3cc(Cl)cc(Cl)c3)cc2)CC1	96
COc1cc(OC)c(NC(=O)C2c3ccccc3C(=O)N(CC(C)C)C2c2cccs2)cc1Cl (stereo not given)	100
CN(CC(=O)Nc1ccc(F)cc1)C(=O)c1ccc(-c2ccc(F)cc2)o1	89
COc1ccc(C2CC(=O)C3=C(C2)NC(C)=C(C(=O)OC(C)C)C3c2cccc(O)c2)cc1OC (stereo not given)	100
CC(=O)c1ccc(-n2ccnc2)cc1	92
COc1cc2ccccc2c(OC)c1CCNCCCCNCCc1c(OC)cc2ccccc2c1OC.CS(=O)(=O)O	99
Cc1cccc2nc(-c3ccc(-c4ccc(CNCCCNS(C)(=O)=O)cc4)s3)[nH]c12.O=C(O)C(F)(F)F	99
CN(CCCCCNC(=O)/C=C/c1ccc(Cl)c(Cl)c1)CCCCc1c[nH]c2ccccc12	90
Cc1nc(N)nc(N)c1CCCOc1ccccc1Br	97
CCOC(=O)NC1=NC(=N)N(OCCCOc2cc(Cl)c(Cl)cc2Cl)C(C)(C)N1	97
O=C(Nc1ccc(-c2cccc(-c3nc4cc(C(F)(F)F)ccc4[nH]3)c2)cc1)Nc1ccc(Cl)c(Cl)c1	98
O=C(O)C(F)(F)F.c1ccc(CNCc2cccc(-c3cccc(-c4nc5ccccc5[nH]4)c3)c2)cc1	100
CCCCCOc1c(CCC)cc(Cc2cnc(N)nc2N)cc1CCC	94
